The record followed here is PubChem BioAssay (NCATS).

Unmarked numbers belong to inactive results. Results filed as inconclusive are left out. Active and inactive are the calls of the source. Calls follow the shape of the dose curve; as a rule, active = well fitted curve in the direction sought with a large enough effect; inconclusive = small, poorly fitted or top-dose-only effect, or another doubt; inactive = no such curve, though single readings can be large; an effect the other way counts as inactive or inconclusive.

Assay [1] has as its target Cytochrome P450 3A4 (Homo sapiens) (UniProt P08684). Kind of assay: qHTS Assay for Inhibitors and Substrates of Cytochrome P450 3A4 (AID 884). Also: nearly all actives have a fitted effect of over 50% in size. Also: potency is read from the fitted curve at half-maximal effect. As to activity change, negative = inhibition: series mostly up to about 57 µM; % is scaled to controls: 0 for no effect and ±100 for the full control effect. The method in brief:
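20 nM human CYP3A4 with 25 uM Luciferin-PPXE (at KM) in 200 mM KPO4, preincubated 10 min with compound; NADPH regeneration started a 60 min RT reaction. Luciferin detected by luminescence, normalized to 57 uM ketoconazole as full inhibition.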

Assay [2] is described as follows: Confirmation and Secondary Assay for Modulators of Hemoglobin Beta Chain Splicing at IVS2 654 locus (AID 910).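 Also: HeLa cells stably carrying EGFP split by mutant beta-globin IVS2-654 intron; per-well total GFP intensity by laser scanning cytometry after 2-day treatment; % of control where 0% means no effect.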 The method in brief:
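Readout: per-well total peak green fluorescence (488 nm ex, 500–520 nm em) from objects 5–250 µm, reflecting correct splicing of an EGFP-654 reporter. Compounds were applied for 2 days at 37 °C to overnight-plated HeLa EGFP-654 cells; controls were DMSO and 500 nM IVS2-654 PNA.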

Assay [3] has as its target Cytochrome P450 3A4 (Homo sapiens) (UniProt P08684). Kind of assay: qHTS Assay for Activators of Cytochrome P450 3A4 (AID 885). Also: nearly all actives have a fitted effect of over 65% in size. Also: potency is read from the fitted curve at half-maximal effect. The method in brief:
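20nM CYP3A4 + 25uM Luciferin-PPXE (=KM), 200mM KPO4; cpd 10 min RT; NADPH regen, 60 min RT; stop w/ detection buffer, 20 min; luminescence. Normalized to 57 uM ketoconazole.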

Assay [4] addresses Cytochrome P450 2C9 (Homo sapiens) (UniProt P11712). Kind of assay: qHTS Assay for Inhibitors and Substrates of Cytochrome P450 2C9 (AID 883). Also: nearly all actives have a fitted effect of over 60% in size. Also: potency is read from the fitted curve at half-maximal effect. As to activity change, negative = inhibition: % is scaled to controls: 0 for no effect and ±100 for the full control effect. The gist of the method: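 Inhibition of CYP2C9 is scored as loss of luminescence, with 57uM sulphaphenazole defining 100% inhibition. Substrate Luciferin-H is used at 100uM, equal to its KM; enzyme at 10nM in 25mM KPO4, 60 min at 37C with NADPH regeneration.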
(In general: In qHTS, concentration-response curves come from the screen itself.)

For assay [5], the target named is Cytochrome P450 2D6 (Homo sapiens) (UniProt P10635). Kind of assay: qHTS Assay for Inhibitors and Substrates of Cytochrome P450 2D6 (AID 891). Also: potency is read from the fitted curve at half-maximal effect; nearly all actives have a fitted effect of over 60% in size. The following applies: recombinant CYP2D6, luciferin-ME EGE luminescence. The gist of the method:
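Human CYP2D6 (5 nM) with 30 uM Luciferin-ME EGE (at Km) in 100 mM KPO4, compound preincubated 10 min, then NADPH regeneration system for 60 min at room temperature. Luciferin read by luminescence; normalized to 1.43 uM quinidine.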

In assay [6] the target is Cytochrome P450 2C19 (Homo sapiens) (UniProt P33261). Kind of assay: qHTS Assay for Inhibitors and Substrates of Cytochrome P450 2C19 (AID 899). Also: potency is read from the fitted curve at half-maximal effect; nearly all actives have a fitted effect of over 60% in size. The conditions noted are these: recombinant CYP2C19, luciferin-H EGE luminescence. The method in brief: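 5nM enzyme + 10uM Luciferin-H EGE (=KM), 50mM KPO4; cpd pin-transferred, 10 min 37C; NADPH regen, 60 min 37C; stopped w/ luciferin detection reagent, 20 min; luminescence. Normalized to 57uM ketoconazole (AC100).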
Cytochrome P450 2C19 (Homo sapiens), sequence (P33261 whole entry, looked up): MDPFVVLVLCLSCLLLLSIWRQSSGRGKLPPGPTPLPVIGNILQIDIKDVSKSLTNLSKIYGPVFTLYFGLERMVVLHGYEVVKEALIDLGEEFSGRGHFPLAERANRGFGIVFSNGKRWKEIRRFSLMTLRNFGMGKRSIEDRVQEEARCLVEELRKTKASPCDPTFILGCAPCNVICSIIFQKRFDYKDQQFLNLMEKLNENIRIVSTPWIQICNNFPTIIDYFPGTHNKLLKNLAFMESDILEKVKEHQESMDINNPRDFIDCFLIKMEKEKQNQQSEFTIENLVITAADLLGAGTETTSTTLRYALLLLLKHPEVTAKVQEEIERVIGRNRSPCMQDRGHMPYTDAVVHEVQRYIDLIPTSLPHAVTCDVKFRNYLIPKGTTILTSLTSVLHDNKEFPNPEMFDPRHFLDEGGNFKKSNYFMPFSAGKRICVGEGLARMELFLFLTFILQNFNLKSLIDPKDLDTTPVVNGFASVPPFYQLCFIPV

Cytochrome P450 2C9 (Homo sapiens), sequence (P11712 whole entry, looked up): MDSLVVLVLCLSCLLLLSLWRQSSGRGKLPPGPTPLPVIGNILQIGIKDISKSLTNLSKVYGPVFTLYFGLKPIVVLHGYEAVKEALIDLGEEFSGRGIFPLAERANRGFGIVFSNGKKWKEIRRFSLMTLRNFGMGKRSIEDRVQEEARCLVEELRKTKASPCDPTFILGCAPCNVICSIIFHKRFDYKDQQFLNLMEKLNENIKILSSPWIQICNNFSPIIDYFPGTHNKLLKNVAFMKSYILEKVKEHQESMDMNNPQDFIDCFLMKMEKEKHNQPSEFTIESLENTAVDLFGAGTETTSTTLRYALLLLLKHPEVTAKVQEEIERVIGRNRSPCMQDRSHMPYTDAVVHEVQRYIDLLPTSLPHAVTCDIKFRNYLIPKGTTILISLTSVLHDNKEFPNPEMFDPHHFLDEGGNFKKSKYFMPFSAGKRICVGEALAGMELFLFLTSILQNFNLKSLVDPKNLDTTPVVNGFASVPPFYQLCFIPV
Cytochrome P450 3A4 (Homo sapiens), sequence (P08684 whole entry, looked up): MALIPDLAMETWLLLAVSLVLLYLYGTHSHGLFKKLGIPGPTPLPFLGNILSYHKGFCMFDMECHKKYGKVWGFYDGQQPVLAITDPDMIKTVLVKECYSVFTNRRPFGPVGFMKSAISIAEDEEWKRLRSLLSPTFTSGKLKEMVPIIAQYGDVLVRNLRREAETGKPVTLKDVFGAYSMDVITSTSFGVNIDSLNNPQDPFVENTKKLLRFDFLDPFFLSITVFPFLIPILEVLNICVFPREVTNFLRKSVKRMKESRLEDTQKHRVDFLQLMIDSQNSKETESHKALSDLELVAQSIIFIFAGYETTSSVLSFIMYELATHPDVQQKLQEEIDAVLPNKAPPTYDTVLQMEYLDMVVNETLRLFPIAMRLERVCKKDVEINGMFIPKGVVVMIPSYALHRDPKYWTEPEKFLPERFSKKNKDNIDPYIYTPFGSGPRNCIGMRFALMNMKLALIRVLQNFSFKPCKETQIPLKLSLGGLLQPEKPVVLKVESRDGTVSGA
Cytochrome P450 2D6 (Homo sapiens), sequence (P10635 whole entry, looked up): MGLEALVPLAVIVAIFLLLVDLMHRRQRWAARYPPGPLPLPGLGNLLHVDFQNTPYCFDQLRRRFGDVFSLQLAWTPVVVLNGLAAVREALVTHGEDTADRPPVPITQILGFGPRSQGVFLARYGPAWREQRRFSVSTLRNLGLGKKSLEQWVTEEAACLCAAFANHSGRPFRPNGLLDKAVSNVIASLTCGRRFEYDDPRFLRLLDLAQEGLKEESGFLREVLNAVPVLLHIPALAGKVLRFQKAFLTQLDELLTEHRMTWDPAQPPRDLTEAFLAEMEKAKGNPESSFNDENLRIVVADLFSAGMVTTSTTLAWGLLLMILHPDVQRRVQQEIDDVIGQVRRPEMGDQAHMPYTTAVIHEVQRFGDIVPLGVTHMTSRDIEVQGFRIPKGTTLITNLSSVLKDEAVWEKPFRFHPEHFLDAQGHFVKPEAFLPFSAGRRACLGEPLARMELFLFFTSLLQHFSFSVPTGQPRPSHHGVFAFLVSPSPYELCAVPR

As for `COc1ccc2cc1Oc1ccc(cc1)C[C@H]1c3cc(c(OC)cc3CCN1C)Oc1c(OC)c(OC)cc3c1[C@H](C2)N(C)CC3`, the Potency entry in assay [1] was “inactive”.

As for `CS(=O)(=O)c1ccc(C2=C(c3ccccc3)C(=O)OC2)cc1`, in assay [1], the Potency entry was “inactive”. In addition, the outcome in assay [2] was inactive.

As for `CN1C(=O)C(Cc2c[nH]c3ccccc23)NC1=S` (stereo not given), the Potency in assay [1] is 6310 nM (active). For the same compound, the Potency entry in assay [3] was “inactive”.

Regarding `CCC(c1ccc(O)cc1)C(CC)c1ccc(O)cc1` (stereo not given), in assay [2], the call was inactive.

Regarding `COc1ccc2ccc(=O)oc2c1CC=C(C)C`, in assay [2], the compound was called inactive.

With `CN1CCN2c3ncccc3Cc3ccccc3C2C1` (stereo not given), the Potency in assay [4] was 50.1 nM (active); in assay [5] it was 501 nM (active); in assay [6], 50.1 nM (active).

In the case of `COC1CCC(C(=O)c2ccc3nc4c(cc3c2)CCCO4)CC1` (stereo not given), the Potency entry in assay [1] is “inactive”. The Potency in assay [3] was 5010 nM (active).

As to `CN(C)c1ccccc1CN1CCCN(Cc2ccccc2N(C)C)C1c1ccncc1`, the activity change, positive = activation in assay [3] is -30.9% [at 11.4 µM]. Besides, the Potency in assay [5] was 1260 nM (active).

Regarding `NC(=O)c1nnn(Cc2cc(Cl)c(C(=O)c3ccc(Cl)cc3)c(Cl)c2)c1N`, in assay [4], the activity change, negative = inhibition was 52.5% [at 11.4 µM].

As to `Clc1ccc(COC(Cn2ccnc2)c2ccc(Cl)cc2Cl)c(Cl)c1` (stereo not given), the Potency in assay [4] was 316 nM (active).

With `Cc1cc(NC(=O)Nc2ccc(N(C)C)cc2)c2cc(F)cc(F)c2n1`, the Potency in assay [4] and in assay [1] was 6310 nM (active) each time. The Potency result in assay [3] is “inactive”.

For `O=C1C(CCC(O)c2ccc(F)cc2)C(c2ccc(O)cc2)N1c1ccc(F)cc1` (stereo not given), the compound was classed as inactive in assay [2].
